Assay outcomes deposited in PubChem BioAssay by National Center for Advancing Translational Sciences (NCATS).
A selection: hits, their analogues and other compounds. The true share with any hit is near 6.7%.
SW480 rerep: induces DNA re-replication in SW480 colon adenocarcinoma cells | SW480 DNA re-replication, Hoechst DNA content imaging, 48 h | 1.8% of 340,000 active | AID 624297 | Potency, µM (series often up to 46.1 µM), hits mostly activators; also: nearly all actives have a fitted effect of over 55% in size
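Image-based DNA-content assay: after two days of treatment, nuclei were labelled with the DNA dye Hoechst and imaged, and hits were compounds raising the count of nuclei showing high fluorescence intensity.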
MCF10A rereplic: DNA re-replication induction in MCF 10a cells. 2.9% of 350,000 active. MCF 10A DNA re-replication, Hoechst nuclear intensity, 48 h. Potency, µM (series often up to 46.1 µM), hits mostly activators; also: nearly all actives have a fitted effect of over 50% in size
KB-V1 MDR tox: KB-V1 MDR subline cytotoxicity; KB-V1 MDR cells viability, CellTiter-Glo, 72 h; Potency, µM (doses to about 46.1 µM), most hits filed as cytotoxic; 3.4% of 400,000 active; also: nearly all actives have a fitted effect of over 60% in size
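In this primary screen, KB-V1 cells overexpressing P-gp are incubated with library compounds (lowest to highest concentration) for 72 h at 37 degrees C before a luminescent ATP viability read.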
KB-3-1 cytotox: kills parental KB-3-1 adenocarcinoma cells; KB-3-1 viability, CellTiter-Glo ATP luminescence, 72 h; AID 1347075; 1.4% of 400,000 active; Potency, µM (series often up to 46.1 µM), usual class: cytotoxic; also: nearly all actives have a fitted effect of over 60% in size
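Cytotoxicity in the drug-sensitive parental line KB-3-1 was scored as loss of CellTiter-Glo luminescence following 72 h incubation with compound. Values come from curve fitting of normalized concentration-response data.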
PINK1 modulator: modulators of PINK1 expression; 0.2% of 410,000 active; PINK1 immunofluorescence, high-content cytometry, 24 h; Potency, µM (series often up to 76.6 µM), actives largely listed as activators; active = well fitted activation curve with a large enough effect; inconclusive = small, poorly fitted or top-dose-only effect; cell line not stated here; also: nearly all actives have a fitted effect of over 65% in size
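PINK1 protein, normally rapidly degraded, was detected by immunofluorescence after 24 hour compound treatment of a stable cell line. Titration data (5 concentrations) came from laser-scanning cytometry, with CCCP-treated wells as controls.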
Large screens that a line does not name were inactive. Unless noted, calls follow the shape of the dose curve; as a rule, active = well fitted curve in the direction sought with a large enough effect; inconclusive = small, poorly fitted or top-dose-only effect, or another doubt; inactive = no such curve, though single readings can be large; an effect the other way counts as inactive or inconclusive.

Cc1ccc(C)c(Cn2c(=O)n(CCCC(=O)NCc3ccco3)c(=O)c3sccc32)c1	SW480 rerep inconclusive, MCF10A rereplic 13µM, KB-V1 MDR tox inconclusive, KB-3-1 cytotox 5.8µM
CCCOc1ccc(C(=O)C(CN2CCCC2)c2ccccc2)cc1 (configuration not stated)	SW480 rerep inconclusive, MCF10A rereplic 8.2µM, KB-V1 MDR tox inconclusive, KB-3-1 cytotox 23µM
COc1ccc(NC(=O)c2ccc(NC(=O)CCS(=O)(=O)c3cccs3)cc2)cc1Cl	none (no result: SW480 rerep, MCF10A rereplic)
O=[N+]([O-])c1ccc(N2CCCCCC2)c([N+](=O)[O-])c1	MCF10A rereplic inconclusive
CC(C)(C)c1ccc(SC2=C[C@@]3(O)CC[C@@H](O)[C@@](Sc4ccc(C(C)(C)C)cc4)(C2=O)[C@H]3O)cc1	KB-V1 MDR tox 13µM, KB-3-1 cytotox inconclusive, PINK1 modulator inconclusive (no result: SW480 rerep, MCF10A rereplic)
COc1ccc2c(c1)-c1nc(-n3ncc(C(=O)N(C)CC4CCCN(C)C4)c3C)ncc1CC2 (configuration not stated)	none (no result: SW480 rerep, MCF10A rereplic, KB-V1 MDR tox, KB-3-1 cytotox)
COc1cc(SC)ccc1C(=O)Nc1ccncc1	KB-V1 MDR tox inconclusive
Cc1ccc(S(=O)(=O)/N=C2\C=C(NS(=O)(=O)c3ccccc3)C(=O)c3ccccc32)c(C)c1	MCF10A rereplic inconclusive
Cc1ccccc1-c1nc(CN2CCCC2c2ccc(F)cc2)c(C)o1 (configuration not stated)	MCF10A rereplic 15µM, PINK1 modulator inconclusive
CCN1C(=O)c2cccc3c(S(=O)(=O)NCc4ccccc4)ccc1c23	SW480 rerep inconclusive, MCF10A rereplic 16µM
N#C/C(=C\c1cccn1S(=O)(=O)c1cccc([N+](=O)[O-])c1)S(=O)(=O)c1ccc(F)cc1	none (no result: SW480 rerep, MCF10A rereplic)
COc1cccc(N2C(=O)C(CC(=O)Nc3cccc(F)c3)N(C3CCCC3)C2=O)c1 (configuration not stated)	none (no result: SW480 rerep, MCF10A rereplic, KB-V1 MDR tox, KB-3-1 cytotox)
COc1cc2c3nnc(-c4ccc(F)cc4)c-3cn(Cc3cccc(C)c3)c2cc1OC	SW480 rerep 21µM, MCF10A rereplic inconclusive, KB-3-1 cytotox inconclusive, PINK1 modulator inconclusive
c1ccc2c(c1)oc1c(NCC3CCCO3)ncnc12 (configuration not stated)	KB-V1 MDR tox 16.4µM
CC(=O)N[C@@H](C)C(=O)NCC1Cc2cc(C)cc(-c3cnccn3)c2O1 (some centres not stated)	none (no result: SW480 rerep, MCF10A rereplic, KB-V1 MDR tox, KB-3-1 cytotox)
COCCNC(=O)C1(C)CCCN(C(=O)c2ccccc2OC)C1 (configuration not stated)	none (no result: SW480 rerep, MCF10A rereplic)
Cc1ccc2nc(-c3ccc(NC(=S)NCC(C)(C)CN(C)C)cc3)sc2c1	SW480 rerep inconclusive, MCF10A rereplic 18µM, KB-V1 MDR tox inconclusive, PINK1 modulator inconclusive
CCCCCCc1nc2ccccc2c(=O)n1NC(=O)c1c(O)c2c(n(CC(C)C)c1=O)CCCC2	KB-V1 MDR tox 18µM, KB-3-1 cytotox 21µM, PINK1 modulator inconclusive
CCOc1c(Cl)cc(CNC(C)(C)CC(C)(C)C)cc1OC	MCF10A rereplic 8.2µM, KB-V1 MDR tox inconclusive, KB-3-1 cytotox inconclusive, PINK1 modulator inconclusive
COc1ccc(-c2[nH]c3ccccc3c2SCCNC(=O)c2cc(OC)c(OC)c(OC)c2)cc1	KB-V1 MDR tox inconclusive (no result: SW480 rerep, MCF10A rereplic)
CCCN1C(=O)c2[nH]nc(-c3ccccc3O)c2C1c1ccc(OCc2ccccc2)c(OCC)c1 (configuration not stated)	KB-3-1 cytotox inconclusive (no result: SW480 rerep, MCF10A rereplic)
c1ccc(CCNc2ccnc3cc4ccccc4cc23)cc1	SW480 rerep 16.4µM, MCF10A rereplic 16.4µM, KB-V1 MDR tox 8.2µM, KB-3-1 cytotox 18.4µM
COc1ccc(-c2noc(CCCC(=O)N3CCN(c4cc(C)ccc4C)CC3)n2)cc1	MCF10A rereplic 13µM
CCCCCCN1CCN(C2CN(Cc3cn(Cc4cccc(C(F)(F)F)c4)nn3)S(=O)(=O)C2)CC1 (configuration not stated)	none (no result: SW480 rerep, MCF10A rereplic)
COc1ccc(NC(=O)CC2C(=O)N(c3ccc(OC)cc3)C(=O)N2CCc2cccs2)cc1 (configuration not stated)	KB-V1 MDR tox 14.6µM
Cc1cc(C)c2c(N)c(C(=O)Nc3ccccc3Cl)sc2n1	SW480 rerep inconclusive, MCF10A rereplic 11.6µM
CCN1CCN(C(=O)c2ccc3c(=O)n(CCc4ccccc4)c(=O)[nH]c3c2)CC1	SW480 rerep 29.1µM, MCF10A rereplic inconclusive
CCOc1ccc(NC(=NCc2ccc3c(c2)OCO3)SC2CC(=O)N(c3ccccc3)C2=O)cc1 (configuration not stated)	MCF10A rereplic inconclusive
O=C(c1ccccc1Cl)N1CCN(S(=O)(=O)c2cccs2)CC1	none
CCC(C(=O)NCc1ccc2c(c1)CCN2C(=O)c1ccc(F)cc1)c1ccccc1 (configuration not stated)	KB-3-1 cytotox inconclusive (no result: SW480 rerep, MCF10A rereplic)
COc1ccc(CN(C)C[C@@H]2OCCCC[C@H](C)Oc3ccc(NC(=O)Cc4ccccc4)cc3C(=O)N([C@@H](C)CO)C[C@@H]2C)cc1	none (no result: SW480 rerep, MCF10A rereplic)
COc1cc(CCC(=O)Nc2cccc(S(=O)(=O)N(C)C)c2)cc(OC)c1OC	SW480 rerep inconclusive, KB-V1 MDR tox 21µM
Cc1cc(C2(c3ccc(O)c(C)c3)OC(=O)c3ccccc32)ccc1O	SW480 rerep inconclusive, MCF10A rereplic inconclusive
O=C1c2ccccc2C(=O)c2c1oc(C(F)(F)F)c2C(=O)c1ccccc1	SW480 rerep 4.1µM, MCF10A rereplic 4.6µM, KB-V1 MDR tox 7.3µM, KB-3-1 cytotox 4.6µM
CC1CN(CCCCSc2ccc(Cl)cc2)CC(C)O1 (configuration not stated)	SW480 rerep inconclusive, MCF10A rereplic 23.1µM
COc1ccc(-c2cc(=Nc3ccc(C(=O)O)cc3)c3cc(C)ccc3o2)cc1	none
CC(=O)N1CCN(C(=O)c2cc(S(=O)(=O)N(C)Cc3ccccc3)ccc2Cl)CC1	none
O=C(NCC1CCN(Cc2ccc(F)cc2)CC1)c1cc2ccc3cccnc3c2[nH]1	none (no result: SW480 rerep, MCF10A rereplic)
Cc1cc(NC(=O)c2c(F)cccc2F)n(-c2nc3ccccc3[nH]2)n1	SW480 rerep 8.2µM, MCF10A rereplic 11.6µM, KB-3-1 cytotox inconclusive
O=C(CN1CCN(S(=O)(=O)c2ccc(Br)s2)CC1)NC1CCCCC1	KB-V1 MDR tox 10µM
O=C(Cn1ncc2ccsc2c1=O)N1CCN(c2ccccc2)CC1	none (no result: SW480 rerep, MCF10A rereplic)
COc1c(C(=O)Nc2ccc3[nH]c(=O)[nH]c3c2)cc2ccccc2c1Br	SW480 rerep inconclusive, MCF10A rereplic 11.2µM
O=C(CCc1nc2ccccc2c(=O)[nH]1)Nc1ccc(N2CCCCC2)cc1	none
Cc1csc(NC(=O)CSc2nnc(-c3ccoc3C)n2C(C)c2ccccc2)n1 (configuration not stated)	SW480 rerep 15µM, MCF10A rereplic inconclusive
CCCCOC(=O)Nc1nc(C)c(C(=O)OCC)s1	KB-V1 MDR tox 12µM
C/C(=N/NC(=O)CSc1nc2ccccc2s1)c1ccncc1	none
O=C(NCC1CCCC(CNC(=O)N2CCc3ccccc32)C1)N1CCc2ccccc21 (configuration not stated)	SW480 rerep inconclusive, KB-V1 MDR tox 5.2µM
CCCCN(CC)C(=O)Nc1ccc2c(c1)N(C)C(=O)c1ccccc1S2	none (no result: SW480 rerep, MCF10A rereplic)
O=C(NC1CCCc2ccccc21)c1cnn2c1NC(=C1CC1)C=C2C(F)F (configuration not stated)	none (no result: SW480 rerep, MCF10A rereplic, KB-V1 MDR tox, KB-3-1 cytotox)
COc1ccc(C(CC(=O)Nc2ccc(F)c(Cl)c2)N2Cc3ccccc3C2=O)cc1OC (configuration not stated)	KB-V1 MDR tox 18µM (no result: SW480 rerep, MCF10A rereplic)
COCCN1C=C(C(=O)OC)C(c2ccccc2C(F)(F)F)C(C(=O)OC)=C1	SW480 rerep 18µM, MCF10A rereplic 16µM
